Assay results as given in PubChem BioAssay AID1259421 (Broad Institute, 2018).
Values joined by “and” are separate entries in the source; they are usually repeats but may differ in a detail not shown here. Equal entries are not always repeated. The campaign covered roughly 6,400 compounds. About 610 (9.5%) were called active. This is one part of a sample in which actives are shown more often than they occur. Rule as the data show it: active = activity change below about -70%; inconclusive = no clear call, values can overlap the other calls; inactive = above that. Some structures have more than one record in an assay (separate samples or runs), and their calls can disagree.

Assay: Toxoplasma gondii ME49Luc growth in HeLa cells, luciferase, no IFN-y, primary screen (AID 1259421)
Details: T. gondii ME49Luc in HeLa, 72 h, stronger effect = lower value, concentration not given here
With `COc1ccc(N2CCOCC2)c2sc(NC(=O)N3CCC(C)(O)CC3)nc12` the activity change, negative = inhibition was 12.2% (inactive). With `CC(=O)c1ccc2c(c1)[C@@H]1C=CC[C@@H]1[C@H](c1cc3c(cc1Br)OCO3)N2` the activity change, negative = inhibition was -79.7% (active). For `CC/C=C\C/C=C\C/C=C\CCCCCCCC(=O)O`, the activity change, negative = inhibition was 11.4% (inactive). For `NCCC(O)(P(=O)(O)O)P(=O)(O)O`, the activity change, negative = inhibition was -2.86% (inactive). With `CO[C@H]1C=CO[C@@]2(C)Oc3c(C)c(O)c4c(O)c(c5c(c4c3C2=O)NC2(CCN(CC(C)C)CC2)N=5)=NC(=O)/C(C)=C\C=C/[C@H](C)[C@H](O)[C@@H](C)[C@@H](O)[C@@H](C)[C@H](OC(C)=O)[C@@H]1C` the activity change, negative = inhibition was -31.1% (inactive). For `S=c1ccss1`, the activity change, negative = inhibition was 1.03% (inactive). In the case of `C=CC(=O)Nc1cccc(Nc2nc(Nc3ccc(NC4CN(CCF)C4)cc3OC)ncc2C(F)(F)F)c1`, the activity change, negative = inhibition is reported as -9.1% (inactive). In the case of `CC(C)(C)n1nc(-c2ccc(Cl)cc2)c2c(N)ncnc21`, the activity change, negative = inhibition is reported as -91.7% (active). For `O=C(O)CCC1CCC(c2cc(F)ccc2F)(S(=O)(=O)c2ccc(Cl)cc2)CC1` (stereo not given), the activity change, negative = inhibition was 7.06% (inactive). With `CCCCCCCC/C=C/CCCCCCCC(=O)NC(CO)Cc1ccc(O)cc1` (stereo not given) the activity change, negative = inhibition was 6.19% (inactive). With `COC(=O)c1cc(Cl)ccc1OC` the activity change, negative = inhibition was 1.3% (inactive). For `CC(=O)O[C@@H]1CC[C@@]2(C)C(CC[C@]3(C)C2C(=O)C=C2[C@@H]4[C@@H](C)[C@H](C)CC[C@]4(C)CC[C@]23C)[C@@]1(C)C(=O)O` (stereo not given in full), the activity change, negative = inhibition was -14.9% (inactive). For `O=C(O)C(=O)O.O=C(O)C(=O)O.O=C(O)C(=O)O.[Bi].[Bi]`, the activity change, negative = inhibition was 12.7% (inactive). In the case of `C[C@]12CCC(=O)C=C1CCC1C2[C@@H](O)C[C@@]2(C)C1CC[C@]2(O)C(=O)CO` (stereo not given in full), the activity change, negative = inhibition is reported as -3.05% (inactive). With `COc1ccc([C@@H]2CC(=O)c3c(O)cc(O[C@@H]4O[C@H](CO[C@H]5O[C@@H](C)[C@H](O)[C@@H](O)[C@H]5O)[C@@H](O)[C@H](O)[C@H]4O)cc3O2)cc1O` the activity change, negative = inhibition was 5.14% (inactive). With `O=C(NC(Cc1c[nH]c2ccccc12)C(=O)O)c1ccc(Cl)cc1` (stereo not given) the activity change, negative = inhibition was 4.2% (inactive). With `CCC(=O)Nc1cccc(Oc2nc(Nc3ccc(N4CCN(C)CC4)cc3OC)ncc2Cl)c1` the activity change, negative = inhibition was 7.36% (inactive). In the case of `CC1(C)O[C@@H]2CC3C4CCC5=CC(=O)C=C[C@]5(C)C4[C@@H](O)C[C@]3(C)[C@]2(C(=O)CO)O1` (stereo not given in full), the activity change, negative = inhibition is reported as 0.966% (inactive). With `C/C(=C(/CCOC(=O)C(C)C)SS/C(CCOC(=O)C(C)C)=C(\C)N(C=O)Cc1cnc(C)nc1N)N(C=O)Cc1cnc(C)nc1N` the activity change, negative = inhibition was -5.95% (inactive). For `C#C[C@]1(O)CCC2C3CCC4=C(CCC(=O)C4)C3CC[C@@]21C` (stereo not given in full), the activity change, negative = inhibition was -83.2% (active). With `O=C(O)/C=C/c1ccc(Cn2ccnc2)cc1` the activity change, negative = inhibition was -0.196% (inactive) and 8.1% (inactive). In the case of `O=P(O)(O)C(Sc1ccc(Cl)cc1)P(=O)(O)O`, the activity change, negative = inhibition is reported as 5.32% (inactive) and -0.0921% (inactive). In the case of `CC1(C)C2CC[C@]3(C)C(C(=O)C=C4[C@H]5C[C@@](C)(C(=O)O)CC[C@]5(C)CC[C@]43C)[C@@]2(C)CC[C@@H]1O` (stereo not given in full), the activity change, negative = inhibition is reported as 1.01% (inactive). For `Cc1nnc(-c2ccc3occ(-c4ccc(S(C)=O)cc4)c3c2)o1` (stereo not given), the activity change, negative = inhibition was 1.22% (inactive). For `Cn1ncc(Cl)c1-c1cc(C(=O)N[C@H](CN)Cc2ccc(F)c(F)c2)oc1Cl`, the activity change, negative = inhibition was -80% (active). For `CC1(C)CC(=O)c2c(C(F)(F)F)nn(-c3ccc(C(N)=O)c(NC4CCC(OC(=O)CN)CC4)c3)c2C1` (stereo not given), the activity change, negative = inhibition was -75.4% (active). With `CC(=O)OCC(=O)[C@@]1(O)CCC2C3CCC4=CC(=O)CC[C@]4(C)C3=CC[C@@]21C` (stereo not given in full) the activity change, negative = inhibition was -0.754% (inactive). In the case of `CCC(CC)CC1(C(=O)Nc2ccccc2SC(=O)C(C)C)CCCCC1`, the activity change, negative = inhibition is reported as -68.8% (inactive). For `Nc1nc(NCC2CCC(CNS(=O)(=O)c3cccc4ccccc34)CC2)nc2ccccc12` (stereo not given), the activity change, negative = inhibition was -76.7% (active) and -41.2% (inactive). For `O=c1n(CC2CO2)c(=O)n(CC2CO2)c(=O)n1CC1CO1` (stereo not given), the activity change, negative = inhibition was 36.1% (inactive). In the case of `CC(C)Cn1cnc2c1c(=O)n(C)c(=O)n2C`, the activity change, negative = inhibition is reported as 12.6% (inactive). In the case of `CCCCOc1ccc(C(=O)CCN2CCCCC2)cc1`, the activity change, negative = inhibition is reported as 1.11% (inactive). In the case of `FC(F)(F)c1cc(CO[C@H]2CCCN[C@H]2c2ccccc2)cc(C(F)(F)F)c1`, the activity change, negative = inhibition is reported as -9.54% (inactive) and -89.9% (active). In the case of `COc1ccc(-c2cc(=O)c3c(OC)c(OC)c(OC)cc3o2)cc1OC`, the activity change, negative = inhibition is reported as -3.44% (inactive). In the case of `CC[C@H](NC(C)C)[C@H](O)c1ccc(O)c2[nH]c(=O)ccc12`, the activity change, negative = inhibition is reported as 3.71% (inactive). With `Cn1ccc2cc(NC(=O)Nc3cccnc3)ccc21` the activity change, negative = inhibition was 22.9% (inactive) and -13.9% (inactive). For `COc1ccc(CCNCC(O)COc2cccc(C)c2)cc1OC` (stereo not given), the activity change, negative = inhibition was 9.54% (inactive). For `COc1cc(O)c(C)c(O)c1`, the activity change, negative = inhibition was 11% (inactive). In the case of `COc1cc2c(Nc3ccc(NC(=O)c4ccccc4)cc3)ncnc2cc1OCCCN1CCOCC1`, the activity change, negative = inhibition is reported as -50.7% (inactive) and -23.3% (inactive). With `CC1OC(OCC2OC(Oc3c(-c4ccc(O)c(O)c4)oc4cc(O)cc(O)c4c3=O)C(O)C(O)C2O)C(O)C(O)C1O` (stereo not given) the activity change, negative = inhibition was -9.9% (inactive). In the case of `COc1cc(/C=C/C(=O)O[C@H]2CC[C@]34CC35CC[C@]3(C)[C@@H](C(C)CCC=C(C)C)CC[C@@]3(C)C5CCC4C2(C)C)ccc1O` (stereo not given in full), the activity change, negative = inhibition is reported as 9.65% (inactive). For `O=C(OC1C(OC(=O)c2cccnc2)C(OC(=O)c2cccnc2)C(OC(=O)c2cccnc2)C(OC(=O)c2cccnc2)C1OC(=O)c1cccnc1)c1cccnc1` (stereo not given), the activity change, negative = inhibition was -4.81% (inactive) and 13.2% (inactive). In the case of `Cc1oncc1C(=O)Nc1ccc(C(F)(F)F)cc1`, the activity change, negative = inhibition is reported as 165% (inactive) and 187% (inactive). With `CCC1(O)CC2CN(CCc3c([nH]c4ccccc34)C(C(=O)OC)(c3cc4c(cc3OC)N(C)C3C(O)(C(=O)OC)C(C(=O)OC)C5(CC)C=CCN6CCC43C65)C2)C1` (stereo not given) the activity change, negative = inhibition was -82.9% (active). In the case of `CC1(O)C(O)C(CO)OC1n1cnc2c(NC3CCCC3)nc(Cl)nc21` (stereo not given), the activity change, negative = inhibition is reported as 13.4% (inactive). For `C=CCN1CCc2nc(N)sc2CC1`, the activity change, negative = inhibition was 0.82% (inactive). With `O=C1OC(=O)C2C3CCC(O3)C12` (stereo not given) the activity change, negative = inhibition was -85.1% (active). With `CC(C)[C@H](CO)Nc1nc(Nc2cc(N)cc(Cl)c2)c2ncn(C(C)C)c2n1` the activity change, negative = inhibition was -82.6% (active). In the case of `Nc1nc(NCCc2ccc(O)cc2)nc2nc(-c3ccco3)nn12`, the activity change, negative = inhibition is reported as -78.9% (active) and -90.1% (active). For `CCCCc1oc2ccccc2c1C(=O)c1cc(I)c(OCCN(CC)CC)c(I)c1`, the activity change, negative = inhibition was -58.9% (inactive). In the case of `c1ccc(Cn2c(N3CCNCC3)nc3ccccc32)cc1`, the activity change, negative = inhibition is reported as 6.11% (inactive). For `COc1cc(/C=C/c2ccc(OC)cc2OC)cc(OC)c1`, the activity change, negative = inhibition was -58.6% (inactive) and -57.8% (inactive). With `Nc1ncnc2c1ncn2[C@@H]1O[C@H](COP(=O)(O)OP(=O)(O)OP(=O)(O)OP(=O)(O)OC[C@H]2O[C@@H](n3cnc4c(N)ncnc43)C(O)C2O)C(O)C1O` (stereo not given in full) the activity change, negative = inhibition was -3.47% (inactive). With `NS(=O)(=O)c1cc2c(cc1Cl)NC(C1CC3C=CC1C3)NS2(=O)=O` (stereo not given) the activity change, negative = inhibition was -95.9% (active). With `C[C@]12CC[C@H]3[C@@H](CCC4=CC(=O)CC[C@@]43C)[C@@H]1CC[C@@H]2C(=O)CO` the activity change, negative = inhibition was -83.1% (active). For `CCCSc1ccc2nc(NC(=O)OC)[nH]c2c1`, the activity change, negative = inhibition was -54.3% (inactive) and -5.56% (inactive). With `CCS(=O)(=O)N(C)[C@H]1c2cc(C#N)ccc2OC(C)(C)[C@@H]1O` (racemic) the activity change, negative = inhibition was 9.6% (inactive). With `CCCc1ncc(C(=O)O)s1` the activity change, negative = inhibition was 6.47% (inactive). In the case of `CCc1ccccc1OC[C@@H](O)CN[C@H]1CCCc2ccccc21`, the activity change, negative = inhibition is reported as 23.1% (inactive) and 15.7% (inactive). For `Cc1c(C)n(Cc2ccccc2)c2ccc(C(=O)OCCN(C)C)cc12`, the activity change, negative = inhibition was 11.3% (inactive). With `O=C1CC2(CCCC2)CC(=O)N1CCCCNCC1COc2ccccc2O1` (stereo not given) the activity change, negative = inhibition was 21% (inactive) and 7.16% (inactive). For `CC(O)CCCCn1c(=O)c2c(ncn2C)n(C)c1=O` (stereo not given), the activity change, negative = inhibition was -6.61% (inactive). For `Cc1nc2c([nH]1)CCN(C(=O)c1ccc(NC(=O)c3ccccc3-c3ccccc3)cc1)c1ccccc1-2`, the activity change, negative = inhibition was 24.9% (inactive). In the case of `COC(=O)C[C@](O)(CCCC(C)(C)O)C(=O)O[C@@H]1C(OC)=C[C@]23CCCN2CCc2cc4c(cc2[C@H]13)OCO4`, the activity change, negative = inhibition is reported as -83.4% (active) and -83.9% (active) and -85.7% (active). In the case of `OC(c1ccccc1)(c1ccccc1)C12CC[N+](CCOCc3ccccc3)(CC1)CC2`, the activity change, negative = inhibition is reported as 13.9% (inactive). For `COc1cc2c(cc1OC)CN(CCc1ccc(NC(=O)c3cccc4c(=O)c5cccc(OC)c5[nH]c34)cc1)CC2`, the activity change, negative = inhibition was -79.7% (active). For `OCCNCCCOc1cccc(Cl)c1Cl`, the activity change, negative = inhibition was -43.4% (inactive) and 19.3% (inactive). With `CCC(c1ccc(O)cc1)C(CC)c1ccc(O)cc1` (stereo not given) the activity change, negative = inhibition was 14.8% (inactive). In the case of `CCN(CC)CCCCN1c2ccccc2Oc2ccc(Cl)cc21`, the activity change, negative = inhibition is reported as -10.3% (inactive) and 12.5% (inactive). With `CCCOc1ccc2nc(NC(=O)OC)sc2c1` the activity change, negative = inhibition was 106% (inactive). For `O=C(Nc1ccccc1-c1cn2c(CN3CCNCC3)csc2n1)c1cnc2ccccc2n1`, the activity change, negative = inhibition was -11.3% (inactive). For `CCOc1ccc(-n2c([C@@H](C)N(Cc3cccnc3)C(=O)Cc3ccc(OC(F)(F)F)cc3)nc3ncccc3c2=O)cc1`, the activity change, negative = inhibition was -0.654% (inactive). For `O=C(O)c1ccc2cc(-c3ccc(O)c(C45CC6CC(CC(C6)C4)C5)c3)ccc2c1`, the activity change, negative = inhibition was -56% (inactive). With `O=C(O)c1ccc2c3c1cccc3c(=O)n1c3ccccc3nc21` the activity change, negative = inhibition was 9.96% (inactive). For `CC(C)C[C@H](N[C@@H](Cc1cncn1Cc1cc(Cl)cc(Cl)c1)C(=O)O)C(=O)O`, the activity change, negative = inhibition was 6.67% (inactive). In the case of `CN=C(NC)NCc1ccc(OC)cc1`, the activity change, negative = inhibition is reported as 0.956% (inactive). With `CN(Cc1cnc2nc(N)nc(N)c2n1)c1ccc(C(=O)NC(CCC(=O)O)C(=O)O)cc1` (stereo not given) the activity change, negative = inhibition was -57.2% (inactive) and 1.6% (inactive). With `CCCCC[C@H](O)/C=C/C=C\C/C=C\C/C=C\CCCC(=O)O` the activity change, negative = inhibition was -37.7% (inactive). With `C[C@H]1[C@H](C)CC[C@]2(C(=O)O)CC[C@]3(C)C(=CC[C@@H]4[C@@]5(C)C[C@@H](O)[C@H](O)[C@@](C)(CO)[C@@H]5CC[C@]43C)[C@H]12` the activity change, negative = inhibition was -67.1% (inactive) and -6.04% (inactive). With `C[C@@H]1CC[C@H]2[C@@H](C)C(O)O[C@@H]3O[C@]4(C)CC[C@@H]1[C@]32OO4` (stereo not given in full) the activity change, negative = inhibition was -85.4% (active).
